{"source": "PubChem BioAssay (EPA / NIEHS)", "key": {"[1]": {"target": "rat Glycine Receptor, Strychnine-sensitive (GlyRStrySens), Glra1 (gene 25674) (UniProt P07727)", "sequence (P07727 whole entry, looked up)": "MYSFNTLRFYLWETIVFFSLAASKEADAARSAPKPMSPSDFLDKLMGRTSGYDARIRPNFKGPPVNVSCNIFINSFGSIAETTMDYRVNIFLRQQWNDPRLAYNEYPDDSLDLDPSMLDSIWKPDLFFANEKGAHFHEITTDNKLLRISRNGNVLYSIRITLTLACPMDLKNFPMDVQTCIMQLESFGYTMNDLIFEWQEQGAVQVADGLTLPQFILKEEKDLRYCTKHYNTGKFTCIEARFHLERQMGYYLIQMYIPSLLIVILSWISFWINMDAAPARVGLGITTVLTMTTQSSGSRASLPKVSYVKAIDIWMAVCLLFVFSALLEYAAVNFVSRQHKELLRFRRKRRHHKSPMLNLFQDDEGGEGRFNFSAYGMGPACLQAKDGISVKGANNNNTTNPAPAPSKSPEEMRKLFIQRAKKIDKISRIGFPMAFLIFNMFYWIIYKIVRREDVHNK", "assay": "NVS_LGIC_rGlyRStrySens: NovaScreen (NVS) Ligand-Gated Ion Channel Assay for rat Glycine Receptor, Strychnine-sensitive (GlyRStrySens) (AID 2283341)", "summary_of_the_method": "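Radioligand displacement on rat spinal cord membranes, 1 hr, filter scintillation read-out. Single-concentration duplicate screen at 25 uM; chemicals meeting threshold (e.g., 30% inhibition) rerun in concentration-response up to 50 uM. Loss of binding fitted versus DMSO.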"}, "[2]": {"target": "bovine Estrogen Receptor (ER), ESR1 (gene 407238) (UniProt P49884)", "sequence (P49884 whole entry, looked up)": "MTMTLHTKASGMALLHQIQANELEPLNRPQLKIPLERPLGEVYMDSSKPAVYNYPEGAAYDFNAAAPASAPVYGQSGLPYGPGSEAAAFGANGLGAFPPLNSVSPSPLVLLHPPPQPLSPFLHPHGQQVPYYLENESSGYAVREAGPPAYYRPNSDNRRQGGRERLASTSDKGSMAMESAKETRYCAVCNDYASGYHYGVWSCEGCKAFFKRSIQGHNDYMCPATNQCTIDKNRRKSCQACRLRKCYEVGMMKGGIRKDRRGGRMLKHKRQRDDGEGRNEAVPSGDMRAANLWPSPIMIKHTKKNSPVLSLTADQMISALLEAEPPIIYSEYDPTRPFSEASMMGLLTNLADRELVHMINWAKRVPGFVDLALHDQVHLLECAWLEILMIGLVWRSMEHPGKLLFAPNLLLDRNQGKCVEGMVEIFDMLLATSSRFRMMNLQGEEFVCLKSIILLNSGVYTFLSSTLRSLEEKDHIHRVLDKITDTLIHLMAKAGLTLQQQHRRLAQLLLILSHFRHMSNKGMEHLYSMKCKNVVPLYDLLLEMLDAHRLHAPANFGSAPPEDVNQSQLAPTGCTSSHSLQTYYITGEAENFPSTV", "assay": "NVS_NR_bER: NovaScreen (NVS) Nuclear Receptor Binding Assay for bovine Estrogen Receptor (ER) (AID 2283345);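 note: actives lower the bound radioligand count which means they displace the ER ligand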", "summary_of_the_method": "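Cell-free radioligand binding with bovine uterine membrane extracts, read 18 hours after dosing by scintillation counting. Loss of signal versus DMSO baseline indicates displacement. Primary screen run in duplicate at 25 uM, actives followed in concentration series.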"}, "[3]": {"target": "chimpanzee Androgen Receptor (AR), AR (gene 747460) (UniProt O97775)", "sequence (O97775 whole entry, looked up)": "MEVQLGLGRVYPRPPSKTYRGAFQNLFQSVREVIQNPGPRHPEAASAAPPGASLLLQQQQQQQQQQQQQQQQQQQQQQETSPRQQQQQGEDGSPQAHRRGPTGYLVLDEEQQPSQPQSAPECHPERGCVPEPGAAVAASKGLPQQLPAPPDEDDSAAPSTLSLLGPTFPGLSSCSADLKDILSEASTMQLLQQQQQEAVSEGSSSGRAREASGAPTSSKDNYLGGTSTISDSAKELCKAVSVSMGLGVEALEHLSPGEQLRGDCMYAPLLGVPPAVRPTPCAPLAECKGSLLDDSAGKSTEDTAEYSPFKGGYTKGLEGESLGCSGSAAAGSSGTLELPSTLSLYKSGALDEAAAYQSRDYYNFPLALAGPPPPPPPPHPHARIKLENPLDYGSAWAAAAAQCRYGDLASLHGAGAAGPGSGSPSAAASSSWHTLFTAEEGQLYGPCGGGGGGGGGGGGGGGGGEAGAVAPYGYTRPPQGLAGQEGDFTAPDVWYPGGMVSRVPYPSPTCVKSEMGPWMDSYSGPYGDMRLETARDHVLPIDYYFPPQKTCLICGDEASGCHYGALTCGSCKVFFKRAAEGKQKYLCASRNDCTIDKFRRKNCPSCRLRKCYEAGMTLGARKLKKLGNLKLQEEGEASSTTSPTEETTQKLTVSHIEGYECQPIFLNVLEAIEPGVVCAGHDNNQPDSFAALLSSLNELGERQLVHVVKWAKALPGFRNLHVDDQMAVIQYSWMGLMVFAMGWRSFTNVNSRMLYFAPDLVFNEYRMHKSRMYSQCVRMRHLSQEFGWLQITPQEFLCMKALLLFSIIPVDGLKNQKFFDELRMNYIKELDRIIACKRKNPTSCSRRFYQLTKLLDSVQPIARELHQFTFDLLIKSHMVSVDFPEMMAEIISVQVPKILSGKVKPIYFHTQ", "assay": "NVS_NR_cAR: NovaScreen (NVS) Nuclear Receptor Binding Assay for chimpanzee Androgen Receptor (AR) (AID 2283346)", "summary_of_the_method": "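Cell-free competition binding with insect-cell (Sf9/Sf21) extracted chimpanzee AR; scintillation signal from lysate at 72 h. Screened in duplicate at 25 uM, then concentration-response for actives; fitting relative to DMSO.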"}, "[4]": {"target": "rat Glutamate, MK-801 Agonist Site (GluNMDA_MK801), Grin1 (gene 24408) (UniProt P35439)", "assay": "NVS_LGIC_rGluNMDA_MK801_Agonist: NovaScreen (NVS) Ligand-Gated Ion Channel Assay for rat Glutamate, MK-801 Agonist Site (GluNMDA_MK801) (AID 2283340)", "summary_of_the_method": "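Rat forebrain membrane preparation; MK-801-site radioligand binding read by filtration and scintillation after 1.5 h. Single-point 25 uM duplicate screen, followed by singleton concentration series to 50 uM max; DMSO baseline.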"}, "[5]": {"tested_on": "guinea pig Histamine Receptor (H2), gene 100729734", "assay": "NVS_GPCR_gH2: NovaScreen (NVS) G Protein-Coupled Receptor Assay for guinea pig Histamine Receptor (H2) (AID 2283342)", "summary_of_the_method": "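Guinea pig striatal membrane preparation with specific radioligand; bound counts measured by filtration and scintillation 1 h post-dosing, DMSO as baseline. Chemicals passing a 25 uM duplicate screen were titrated to a 50 uM maximum.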"}, "[6]": {"target": "human Peripheral-type Benzodiazepine Receptor (PBR), TSPO (gene 706) (UniProt P30536)", "sequence (P30536 whole entry, looked up)": "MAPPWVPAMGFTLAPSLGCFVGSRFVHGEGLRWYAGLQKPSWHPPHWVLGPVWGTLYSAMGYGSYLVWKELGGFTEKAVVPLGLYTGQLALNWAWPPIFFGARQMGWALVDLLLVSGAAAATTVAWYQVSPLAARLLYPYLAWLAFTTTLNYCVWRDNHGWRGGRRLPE", "assay": "NVS_MP_hPBR: NovaScreen (NVS) Membrane Protein Assay for human Peripheral-type Benzodiazepine Receptor (PBR) (AID 2283331)", "summary_of_the_method": "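Cell-free binding to human colonic membrane preparations measured by filter-based scintillation counting after 1 h. Compounds first run at 25 uM in duplicate, then concentration series for actives; signal loss against DMSO baseline.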"}, "[7]": {"target": "Voltage-gated inwardly rectifying potassium channel KCNH2 (Homo sapiens) (UniProt Q12809)", "sequence (Q12809 whole entry, looked up)": "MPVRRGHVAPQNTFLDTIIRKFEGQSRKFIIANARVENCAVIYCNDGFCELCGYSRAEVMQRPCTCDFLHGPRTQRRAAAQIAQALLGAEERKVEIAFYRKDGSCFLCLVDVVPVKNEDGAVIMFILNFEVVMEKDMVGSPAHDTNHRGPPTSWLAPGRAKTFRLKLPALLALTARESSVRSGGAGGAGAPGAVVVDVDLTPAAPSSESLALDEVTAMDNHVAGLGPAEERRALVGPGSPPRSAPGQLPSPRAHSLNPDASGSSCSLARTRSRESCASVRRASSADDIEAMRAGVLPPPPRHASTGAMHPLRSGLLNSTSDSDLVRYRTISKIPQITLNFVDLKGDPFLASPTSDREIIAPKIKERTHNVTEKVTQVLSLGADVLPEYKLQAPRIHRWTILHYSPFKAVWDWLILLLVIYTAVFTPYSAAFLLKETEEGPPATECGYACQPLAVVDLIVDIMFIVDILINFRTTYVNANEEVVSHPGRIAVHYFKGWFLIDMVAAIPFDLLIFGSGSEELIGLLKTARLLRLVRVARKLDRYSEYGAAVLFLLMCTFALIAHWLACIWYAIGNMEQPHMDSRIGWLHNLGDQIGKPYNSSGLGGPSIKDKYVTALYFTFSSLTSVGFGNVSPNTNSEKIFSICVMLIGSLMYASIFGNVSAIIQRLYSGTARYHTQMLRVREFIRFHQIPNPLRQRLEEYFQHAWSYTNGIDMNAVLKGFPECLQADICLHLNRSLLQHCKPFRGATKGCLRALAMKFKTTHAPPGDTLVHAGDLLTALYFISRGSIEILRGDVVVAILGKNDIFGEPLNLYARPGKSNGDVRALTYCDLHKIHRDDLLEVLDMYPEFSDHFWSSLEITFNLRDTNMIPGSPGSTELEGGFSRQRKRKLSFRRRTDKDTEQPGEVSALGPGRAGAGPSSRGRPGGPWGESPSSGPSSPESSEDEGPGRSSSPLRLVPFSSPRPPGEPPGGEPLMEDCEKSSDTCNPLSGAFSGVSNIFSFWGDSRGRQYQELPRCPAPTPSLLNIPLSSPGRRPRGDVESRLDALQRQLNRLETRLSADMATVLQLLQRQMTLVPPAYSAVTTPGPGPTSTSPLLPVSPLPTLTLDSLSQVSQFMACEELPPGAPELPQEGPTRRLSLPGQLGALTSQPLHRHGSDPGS", "assay": "NVS_IC_hKhERGCh: NovaScreen (NVS) Ion Channel Assay for human Potassium Channel ERG (KhERGCh) (AID 2283333)", "summary_of_the_method": "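Membranes from CHO cells expressing human ERG; displacement of radioligand measured by filtration and scintillation after 0.75 h. Single-concentration duplicate screen at 25 uM, then concentration-response for actives; DMSO baseline.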"}, "[8]": {"target": "rat Peripheral-type Benzodiazepine Receptor (PBR), Tspo (gene 24230) (UniProt P16257)", "sequence (P16257 whole entry, looked up)": "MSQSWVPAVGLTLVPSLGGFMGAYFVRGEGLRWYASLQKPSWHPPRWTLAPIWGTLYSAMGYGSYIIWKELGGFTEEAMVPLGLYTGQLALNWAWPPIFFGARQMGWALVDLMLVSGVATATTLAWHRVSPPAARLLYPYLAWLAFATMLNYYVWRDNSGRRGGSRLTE", "assay": "NVS_MP_rPBR: NovaScreen (NVS) Membrane Protein Assay for rat Peripheral-type Benzodiazepine Receptor (PBR) (AID 2283335)", "summary_of_the_method": "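Competitive displacement of specific radioligand from rat kidney membrane PBR, read by filtration and scintillation after 1 h. Compounds first tested at 25 uM in duplicate, then in concentration series; signal loss relative to DMSO.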"}, "[9]": {"assay": "NVS_IC_rCaBTZCHL: NovaScreen (NVS) Ion Channel Assay for Calcium Channel, Type L, Benzothiazepine Site (CaBTZCHL) (AID 2283337)", "summary_of_the_method": "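Rat cortical membrane preparation incubated 1.5 h with compound and benzothiazepine-site radioligand; loss of filter-bound counts versus DMSO marks displacement. Initial duplicate testing at 25 uM, actives followed up in concentration series.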"}, "[10]": {"target": "human Constitutive Androstane Receptor (CAR), NR1I3 (gene 9970) (UniProt Q14994)", "sequence (Q14994 whole entry, looked up)": "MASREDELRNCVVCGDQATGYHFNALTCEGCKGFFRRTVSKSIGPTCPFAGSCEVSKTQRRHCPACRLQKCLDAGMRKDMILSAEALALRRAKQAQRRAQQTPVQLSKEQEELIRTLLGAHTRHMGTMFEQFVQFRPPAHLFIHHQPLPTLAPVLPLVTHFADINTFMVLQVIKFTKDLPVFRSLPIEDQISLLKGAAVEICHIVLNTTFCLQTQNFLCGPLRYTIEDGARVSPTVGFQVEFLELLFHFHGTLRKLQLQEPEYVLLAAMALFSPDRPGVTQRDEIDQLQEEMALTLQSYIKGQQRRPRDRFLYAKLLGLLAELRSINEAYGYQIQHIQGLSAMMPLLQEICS", "assay": "NVS_NR_hCAR_Antagonist: NovaScreen (NVS) Nuclear Receptor Binding Assay for human Constitutive Androstane Receptor Antagonism (CAR) (AID 2283344)", "summary_of_the_method": "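Single 25 uM duplicate primary screen, with concentration-series follow-up on actives. Cell-free binding format run in antagonist mode, TR-FRET signal taken 1 h post-dose; activity is signal loss relative to DMSO.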"}, "[11]": {"target": "bovine Gamma-Aminobutyric Acid Type A Receptor Agonist (GABAR Agonist), GABRA1 (gene 780973) (UniProt P08219)", "sequence (P08219 whole entry, looked up)": "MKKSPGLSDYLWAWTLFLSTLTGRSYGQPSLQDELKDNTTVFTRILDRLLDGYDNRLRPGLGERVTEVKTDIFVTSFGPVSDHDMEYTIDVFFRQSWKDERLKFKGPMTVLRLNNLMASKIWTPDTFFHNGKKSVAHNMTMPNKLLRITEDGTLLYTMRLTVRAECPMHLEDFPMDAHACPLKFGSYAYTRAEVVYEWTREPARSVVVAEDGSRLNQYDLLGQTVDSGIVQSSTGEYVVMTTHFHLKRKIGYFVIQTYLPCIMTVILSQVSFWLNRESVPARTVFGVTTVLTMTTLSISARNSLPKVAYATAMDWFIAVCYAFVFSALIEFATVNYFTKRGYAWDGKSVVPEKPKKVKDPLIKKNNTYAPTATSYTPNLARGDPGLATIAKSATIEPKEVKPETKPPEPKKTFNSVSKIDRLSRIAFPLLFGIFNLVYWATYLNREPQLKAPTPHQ", "assay": "NVS_LGIC_bGABAR_Agonist: NovaScreen (NVS) Ligand-Gated Ion Channel Assay for bovine Gamma-Aminobutyric Acid Type A Receptor Agonist (GABAR Agonist) (AID 2283338)", "summary_of_the_method": "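Radioligand binding to bovine cerebellar membranes in agonist format, read by filter-based scintillation counting after 1 h. Primary screen in duplicate at 25 uM, with actives followed in concentration series. Gain of signal versus DMSO.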"}, "[12]": {"target": "human Androgen Receptor (AR), AR (gene 367) (UniProt P10275)", "assay": "NVS_NR_hAR: NovaScreen (NVS) Nuclear Receptor Binding Assay for human Androgen Receptor (AR) (AID 2283332)", "summary_of_the_method": "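Radioligand competitive binding, scintillation read-out, in cell-free extract from LnCAP, measured 20 h after dosing. Screened first in duplicate at 25 uM, then concentration series for actives; activity fitted against DMSO.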"}}, "note": "Values joined by “and” are separate entries in the source; they are usually repeats but may differ in a detail not shown here. Equal values may be shown once. Results filed as inconclusive are left out. Some compounds were tested as several samples or in several runs, with calls that do not always agree. Active and inactive are the calls of the source. Rule for the calls: active = hit-call score of the fitted dose curve at least 0.9, where 1 is the maximum; inconclusive = response in the unintended direction; inactive = score below 0.9.", "data": [{"molecule": "O=C(O)Cc1cc(I)c(Oc2ccc(O)c(I)c2)c(I)c1", "values": [{"measurement": "outcome", "setting": "[1]", "result": "inactive"}]}, {"molecule": "CCCOC(=O)c1cc(O)c(O)c(O)c1", "values": [{"measurement": "outcome", "setting": "[2]", "result": "inactive"}]}, {"molecule": "CCN(Cc1cccc(S(=O)(=O)O)c1)c1ccc(C(=C2C=CC(=[N+](CC)Cc3cccc(S(=O)(=O)O)c3)C=C2)c2ccccc2S(=O)(=O)[O-])cc1", "values": [{"measurement": "AC50", "setting": "[3]", "result": "16.1 µM (active)"}]}, {"molecule": "O=CCCCC=O", "values": [{"measurement": "outcome", "setting": "[2]", "result": "inactive"}]}, {"molecule": "c1ccc(C[n+]2cccc3ccccc32)cc1", "values": [{"measurement": "outcome", "setting": "[4]", "result": "inactive"}, {"measurement": "AC50", "setting": "[5]", "result": "25 µM (active)"}, {"measurement": "outcome", "setting": "[2]", "result": "inactive"}]}, {"molecule": "C[C@]12CC[C@@H]3c4ccc(O)cc4CC[C@H]3[C@@H]1CCC2=O", "values": [{"measurement": "outcome", "setting": "[2]", "result": "inactive"}, {"measurement": "AC50", "setting": "[3]", "result": "0.472 µM (active)"}, {"measurement": "outcome", "setting": "[3]", "result": "inactive"}]}, {"molecule": "NCc1cccc(C2CCN(C(=O)c3ccc(C#Cc4ccccc4F)o3)CC2)c1", "values": [{"measurement": "AC50", "setting": "[6]", "result": "2.7 µM (active)"}, {"measurement": "AC50", "setting": "[7]", "result": "6.03 µM (active)"}, {"measurement": "outcome", "setting": "[8]", "result": "inactive"}, {"measurement": "AC50", "setting": "[9]", "result": "2.9 µM (active)"}, {"measurement": "AC50", "setting": "[4]", "result": "39.9 µM (active)"}, {"measurement": "outcome", "setting": "[1]", "result": "inactive"}, {"measurement": "AC50", "setting": "[5]", "result": "12 µM (active)"}, {"measurement": "AC50", "setting": "[3]", "result": "32.6 µM (active)"}]}, {"molecule": "CC1=CC(=O)/C(=C(/C)O)C(=O)O1", "values": [{"measurement": "outcome", "setting": "[10]", "result": "inactive"}]}, {"molecule": "Clc1ccccc1C(c1ccccc1)(c1ccccc1)n1ccnc1", "values": [{"measurement": "outcome", "setting": "[2]", "result": "inactive"}]}, {"molecule": "NC(=O)c1nc(-c2cccc(-c3cc(F)ccc3OCC(F)(F)C(F)(F)F)c2)n[nH]1", "values": [{"measurement": "outcome", "setting": "[6]", "result": "inactive"}, {"measurement": "AC50", "setting": "[8]", "result": "5.7 µM (active)"}]}, {"molecule": "Cc1cccc2ccccc12", "values": [{"measurement": "outcome", "setting": "[11]", "result": "inactive"}]}, {"molecule": "CC(=O)N1CCN(c2ccc(OC[C@H]3CO[C@](Cn4ccnc4)(c4ccc(Cl)cc4Cl)O3)cc2)CC1", "values": [{"measurement": "outcome", "setting": "[10]", "result": "inactive"}]}, {"molecule": "CC(C)(C)c1cc(/C=C2\\SC(N)=NC2=O)cc(C(C)(C)C)c1O", "values": [{"measurement": "outcome", "setting": "[2]", "result": "inactive"}, {"measurement": "AC50", "setting": "[3]", "result": "33.9 µM (active)"}]}, {"molecule": "CCCCCCCCOC(=O)c1cc(O)c(O)c(O)c1", "values": [{"measurement": "AC50", "setting": "[6]", "result": "0.439 µM (active)"}, {"measurement": "AC50", "setting": "[8]", "result": "2.82 µM (active)"}, {"measurement": "AC50", "setting": "[2]", "result": "36.7 µM (active)"}]}, {"molecule": "O=c1c(-c2ccc(O)cc2)coc2cc(O)cc(O)c12", "values": [{"measurement": "AC50", "setting": "[6]", "result": "8.19 µM (active)"}, {"measurement": "outcome", "setting": "[12]", "result": "inactive"}, {"measurement": "outcome", "setting": "[8]", "result": "inactive"}, {"measurement": "outcome", "setting": "[3]", "result": "inactive"}]}, {"molecule": "CC1(C)NC(=O)N(c2ccc([N+](=O)[O-])c(C(F)(F)F)c2)C1=O", "values": [{"measurement": "AC50", "setting": "[3]", "result": "1.06 µM (active) and 136 nM (active)"}]}, {"molecule": "Cc1ccc2oc(CN(Cc3ccccc3)C(=O)Nc3c(F)cc(F)cc3F)c(-c3ccc(Cl)cc3)c2c1", "values": [{"measurement": "AC50", "setting": "[6]", "result": "2.6 µM (active)"}, {"measurement": "AC50", "setting": "[8]", "result": "4.2 µM (active)"}]}, {"molecule": "CN1C(=O)N(c2ccccc2Br)Cc2cnc(Nc3ccc4c(c3)OCC(CO)O4)nc21", "note": "(stereo not drawn)", "values": [{"measurement": "AC50", "setting": "[2]", "result": "0.447 µM (active)"}, {"measurement": "outcome", "setting": "[3]", "result": "inactive"}]}]}
